Bioassay records (PubChem BioAssay)
Gli-Sufu antag: Gli-Sufu pathway antagonism. Sufu-KO-LIGHT fibroblasts, Gli luciferase reporter luminescence. inhibition, % at 5 µM. actives 0.74% (n = 340,000). AID 588413;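 active means inhibition above about 55%, limit read from the data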;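 further: 0% = DMSO-treated cells and 100% = wells with medium but no cells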
LRH-1 inv ag: NR5A2 inverse agonism in reporter assay; AID 602396; O00482; inhibition, % at 3.6 µM; actives 0.13% (n = 360,000); HEK293T StAR-luciferase reporter, LRH-1 transfected, 24 h;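 active means inhibition above the mean inhibition of all tested compounds plus 3 SD, cut at about 73% in these data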;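 further: 0% = DMSO wells and 100% = reporter-only cells lacking LRH-1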
NCOA3 inh: human NCOA3 inhibition; actives 0.17% (n = 360,000); Q9Y6Q9; inhibition, % at 3.6 µM; HEK293 GAL4-SRC3 luciferase reporter, luminescence;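 active means inhibition above a per-campaign cutoff, the mean of all compounds plus 3 SD, cut at about 60% in these data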;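 further: 0% = DMSO-treated cells and 100% = gossypol-treated cells at 36 µM; higher means less SRC3-driven luciferase light from the GAL4 reporter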
SRC1 inh: inhibitors of human steroid receptor coactivator 1 (SRC1). Q15788. HEK293 GAL4-SRC1 luciferase reporter, luminescence. inhibition, % at 3.6 µM. actives 0.12% (n = 360,000). AID 588354;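 active means inhibition above the campaign mean plus 3 SD, with each screening campaign given its own cutoff, cut at about 60% in these data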;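 further: 0% = DMSO treated cells and 100% = gossypol at 36 µM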
NR2F2 inh: NR2F2 (human) inhibition, primary screen; HEK293T NGFI-A luciferase reporter, luminescence; AID 686940; P24468; actives 0.7% (n = 370,000); inhibition, % at 8.6 µM;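 active means inhibition above a per-plate cutoff, mean inhibition of test wells between control levels plus 3 SD, cut at about 38% in these data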;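 further: cells cotransfected with COUP-TFII expression vector driving the NGFI-A reporter; 0% = median of COUP-TF2 test wells and 100% = reporter-only cells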
SRC2 inh: human SRC2 (NCOA2) inhibition; Q15596; HEK293 GAL4-SRC2 luciferase reporter, luminescence; inhibition, % at 9 µM; actives 0.17% (n = 370,000); AID 651957;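 active means inhibition above the mean inhibition of all tested compounds plus 3 SD, set per campaign, cut at about 52% in these data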;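 further: 0% = DMSO treated cells and 100% = cells given Gossypol at 36 µM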
Gli-Sufu confirm: Gli-SUFU antagonism confirmation, single concentration. shares compounds with Gli-Sufu antag. Sufu-KO-LIGHT cells, Gli luciferase reporter, luminescence. inhibition, % at 5 µM. actives 40% (n = 2,500). AID 602428;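 active means mean inhibition at 5 µM reaching about 45%, limit read from the data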;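 further: plate controls were DMSO-treated cells for no effect and wells lacking cells for full effect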
SufuKO cytotox: counter-screen for Gli-SUFU antagonists: cytotoxicity. cytotoxicity, % at 5 µM. actives 32% (n = 2,500). shares compounds with Gli-Sufu antag. Sufu-KO-LIGHT cells cytotoxicity, ATP luminescence;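 active means mean cytotoxicity at 5 µM above about 25%, limit read from the data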;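 further: cells exposed to compound overnight for roughly 16 to 18 hours; plate controls were DMSO wells with cells for no effect and medium without cells for full effect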
Wnt3a counter: counter-screen for Gli-SUFU antagonists: Wnt3a reporter inhibition | shares compounds with Gli-Sufu antag | Wnt-LIGHT cells, Wnt3a-driven luciferase reporter, luminescence | inhibition, % at 6.25 µM | actives 20% (n = 2,500);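 active means mean inhibition above about 25%, limit read from the data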
Numbers without * were called inactive; . = not tested or not shown. Sampled rows, rich in hits. Any-hit rate of the full collection: about 1.3%.

SMILES	Gli-Sufu antag	LRH-1 inv ag	NCOA3 inh	SRC1 inh	NR2F2 inh	SRC2 inh	Gli-Sufu confirm	SufuKO cytotox	Wnt3a counter
COc1cc2c(cc1OC)CN1CCc3cc(OC)c(OC)cc3C1C2 (stereo not drawn)	.	16	0	-15	-5	3	.	.	.
COc1ccc(S(=O)(=O)N2CCSC2)cc1C	-6	22	20	-8	10	1	.	.	.
CC(=O)C1=C(C)NC(=S)NC1c1ccccc1 (stereo not drawn)	.	.	.	.	-2	-3	.	.	.
Cc1cn([C@@H](CCCCNC(=O)OC(C)(C)C)C(=O)NCCCCCCCCCCC(=O)N2CCN(C(=O)OC(C)(C)C)CC2)nn1	60*	35	64*	35	.	.	59*	36*	14
Clc1ccc(CSc2nnc(-c3ccc4c(c3)OCO4)o2)cc1	0	3	-18	-8	0	-2	.	.	.
CCCCN1CC(COCc2ccccc2)Oc2cccc(Sc3ccc(OC)c(OC)c3)c2S1(=O)=O (stereo not drawn)	.	.	.	.	1	6	.	.	.
CN(C)c1ccncc1C(=O)Nc1ccc(F)cc1F	59*	11	21	28	-19	16	19	-3	4
O=C(Nc1ccc(C(F)(F)F)cc1)c1csc(-c2ccncc2)n1	5	14	20	8	20	7	.	.	.
O=C(c1cnc(N2CCN(c3ccccn3)CC2)c2ccccc12)N1CCN(c2cccc(Cl)c2)CC1	65*	-9	8	-12	14	20	54*	36*	-3
COc1ccc(C(CC(=O)O)NC(=O)COc2ccccc2)cc1 (stereo not drawn)	53	3	16	-14	1	13	23	4	5
CCC1(O)C(=O)OCc2c1cc1n(c2=O)Cc2cc3cc(O)ccc3nc2-1 (stereo not drawn)	52	92*	78*	51	35	34	64*	51*	-72
Nn1c(SCc2ccc(Br)cc2)nnc1-c1n[nH]c2c1CCC2	.	.	.	.	-1	-9	.	.	.
Cn1c(C2CCCN2C(=O)OC(C)(C)C)n[nH]c1=S (stereo not drawn)	54	16	-3	1	-2	9	12	6	-2
CN1/C(=C/C(=S)NC(=O)C2(C)CC2(Cl)Cl)C(C)(C)c2ccccc21 (stereo not drawn)	60*	11	17	-15	2	-27	24	26*	1
COC(=O)[C@]12C[C@H](CC(=O)N3CCCC3)C(=O)N(CCC3=CCCCC3)C1=C[C@H](COCc1ccccc1)O[C@@H]2C	.	.	.	.	-2	24	.	.	.
O=C(NNC1CC(=O)N(c2cccc(Cl)c2)C1=O)c1cccs1 (stereo not drawn)	-13	-37	-9	-13	-7	-5	.	.	.
CCc1c(-c2cccc(F)c2)ncn1CCc1ccccc1OC	.	.	.	.	7	4	.	.	.
COc1ccc(CNCC(O)(c2ccc(F)cc2)c2ccc(F)cc2)cc1OC	65*	11	26	18	26	14	23	36*	-41
O=C(C(=O)N1CCC(CNS(=O)(=O)c2cccc3ccccc23)CC1)c1cccs1	.	.	.	.	-6	-10	.	.	.
CN(C(=O)c1ccc(NC(=O)Cc2cccc(NC(=O)C3CCCN(C(=O)C4CCC4)C3)c2)cc1)C1CCCC1 (stereo not drawn)	57*	-8	-13	-7	9	-6	18	-3	-9
N#Cc1c(N)nc2c(c1-c1ccco1)CCCCC2	98*	-40	8	6	26	3	27	19	-4
CCOC(=O)C1=C(C(=O)OCC)C2N(Cc3ccc(C#N)cc3)c3ccccc3[C@@]23C[C@@H](C(=O)OC)N(S(=O)(=O)c2ccc(C)cc2)C3=N1 (stereo partly drawn)	.	.	.	.	-4	3	.	.	.
Cc1cc(C)n(CC(=O)NNC(=O)c2cccc(C(F)(F)F)c2)n1	4	8	-10	7	0	18	.	.	.
Cc1cc(C(=O)N2CCN(c3ccccc3)CC2)no1	21	18	5	7	.	.	.	.	.
CCc1cc2c(nc1CC)CCCN2C	.	.	.	.	-2	-9	.	.	.
SMILES	Gli-Sufu antag	LRH-1 inv ag	NCOA3 inh	SRC1 inh	NR2F2 inh	SRC2 inh	Gli-Sufu confirm	SufuKO cytotox	Wnt3a counter
Cc1ccc(S(=O)(=O)N(CC(O)CN2CCCCC2)c2ccccc2)cc1 (stereo not drawn)	58*	-10	11	7	0	-18	32	2	-22
CCOc1ccc(NS(=O)(=O)c2ccc(C(=O)N3CCCCC3)cc2)cc1	55*	4	11	1	18	13	27	29*	-19
CCOC(=O)c1sc(NC(=O)c2cc(-c3ccccc3C)nc3ccccc23)c(C#N)c1C	63*	5	5	0	8	-3	82*	20	74*
Cc1ccc(NC(=O)C2CCN(S(=O)(=O)c3ccc4c(c3)NC(=O)C(C)S4)CC2)cc1C (stereo not drawn)	14	-11	21	6	22	26	.	.	.
CCOc1ccc(/C(O)=C/C(=O)C(=O)Nc2ccc(S(=O)(=O)NC(C)=O)cc2)cc1	84*	-19	1	5	-9	6	17	12	-11
O=C(CN1C(=O)c2ccccc2S1(=O)=O)c1cccc(Br)c1	67*	12	11	3	2	-16	74*	11	85*
COc1ccc(-n2cc(-c3ccccc3)[n+]3c2CCCCC3)cc1	85*	38	46	27	35	14	87*	28*	37*
COc1ccc(-c2cc(NC(=O)Cc3c(C)[nH]c4ccccc34)ccc2Nc2cccnc2)cc1F	.	.	.	.	0	-18	.	.	.
COc1ccc(C(=O)N/C(=C\c2cn(C)c3ccccc23)C(=O)N2CCN(C)CC2)cc1OC	-8	13	6	9	-14	4	.	.	.
O=C(NC1CCCC1)C(c1ccccc1)N(Cc1cccnc1)C(=O)Cc1cccs1 (stereo not drawn)	57*	6	12	-12	5	-12	23	0	6
Cc1cccc(-c2nc(CSCC(=O)NCc3cccs3)c(C)o2)c1	55*	7	16	6	13	-61	13	7	-7
CCOC(=O)N1CCN(C(=S)NC)CC1	3	14	10	6	4	13	.	.	.
c1ccc2c3c([nH]c2c1)C1(CCCCC1)NCC3	0	-7	-2	-16	-1	9	.	.	.
COCC1CCN(C(=O)c2cc(COc3ccc4ncccc4c3)on2)CC1	27	34	27	18	19	16	.	.	.
CC1Sc2n(c3ccccc3[n+]2C)N=C1c1ccccc1 (stereo not drawn)	59*	32	18	31	30	25	75*	27*	12
CC(C)COC(=O)N1CCCCC1c1cc(C(=O)NCc2ccccc2)no1 (stereo not drawn)	.	-1	1	-12	7	-1	.	.	.
